Source: the supplement of paper PMC10105736
A number with no mark means an inactive call.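 Rule for the calls: active = MAPPIT score above the 99th percentile of random reference set scores in the same batch; inactive = at or below it.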

Tests used:
Experiment in all cases: MAPPIT interaction score (arbitrary units); higher = stronger binary interaction signal, active = hit call of the paper
CG11555 = settings: MAPPIT configuration: N-N; pair source set: Curagen_high_conf
CG5708 = settings: MAPPIT configuration: N-C; pair source set: screen_4
CG11723 = settings: MAPPIT configuration: N-N; pair source set: screen_2
CG31624 = settings: MAPPIT configuration: N-N; pair source set: screen_2
CG11275 = settings: MAPPIT configuration: N-N
CG11596 = settings: MAPPIT configuration: N-N; pair source set: Finley_Y2H
CG10841 = settings: MAPPIT configuration: N-N; pair source set: screen_2
CG10918 = settings: MAPPIT configuration: N-N; pair source set: Finley_Y2H
CG10483 = settings: MAPPIT configuration: N-N; pair source set: DPIM
CG4847 = settings: MAPPIT configuration: N-N; pair source set: DPIM
twin = settings: MAPPIT configuration: N-N; pair source set: DPIM
CG10874 = settings: MAPPIT configuration: N-N; pair source set: Lit-BS-16
RpL38 = settings: MAPPIT configuration: N-N; pair source set: Curagen_high_conf
bond = settings: MAPPIT configuration: N-N; pair source set: Curagen_low_conf
CG8159 = settings: MAPPIT configuration: N-N; pair source set: Curagen_low_conf
CG10616 = settings: MAPPIT configuration: N-N; pair source set: Finley_Y2H
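Note: HEK293T cells with Epo stimulation, STAT-responsive firefly luciferase reporter, fold induction versus unstimulated cells divided by the larger fold induction of two negative controls lacking either bait or prey.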

B1: PolE2 (protein)
chain: MDVDLLPLRKRITNTFKLCGFLIRSENSSYLAEQLLPFDAAERDKWLTVITENLQSQKLLTPHVERAALEKAINELNRVGLDEGETVFALIDAFTVPRFRYNQRIKKFELDTQPRQLLTAPRMKSDYMQQRYAMLLQKTLRHDLFAPAVIQDGVGAEAQAKKFKLQFAENLLATSAMKEAVVLGLLTQLKEGKFYVEDPTGCVQLDLTGARFHAGFFCEGCFVLAEGNYNNGVLKVDGLGFPPAEPANSSRAFFGTANTWGGESAKLLKYSAGLQELERTNTETTIVFLSDVRLDLPVVMEKLRQLFVGYDSCPPQAIVLMGPFTASTRNHHELRHHLDALGGLAAGCEQLKKQTDLILVPSSEDPTAPNILPRAPIPECLAAGLLKAWPRTQLATNPCRLQYCTQQIVVCRLDLMAKFCRNTLHFPEDTSQIEQHFARTIVCQGHLVPIHPIAMPVHWDYDPALWLYPLPDLIVMGDSCQSFSSSQHGCTVLNTGSFVKSKFAFKVYIPATRTIEDSEIPDELE
With B1 the MAPPIT interaction score (CG11555) was 0.14 and the MAPPIT interaction score (CG5708) was 1.19.

B2: su(sable) (protein)
chain: MSVALADEPLIDLEEDLEDGEIDDDEEDEQQSSKIQVQKKTFVGDDDVQFVGVEAKNQNDDEDVVYVGPSTDAVCLQNSNSTKSKKPRPLEDDHASSIELAIANALKKKGIEPPMPRMRSSNQDTSDQSLEGSGEGLATANPLLQSTRSSRRRKRKKEREREQKKDKEQQNRSRRDENDVSVVPGGVEDMDEYEMMNVRGGSPPPGGAAPPLSSCGQRFSGADWDMDDGSAATGAAGLGAGGGGGYNSHSSYDSYSDEETNGPGLMNQRRRTRRDNEKEHQRGVNNRKRRDRDRLEGGLAGSGSKRNRRDSGEGGGGGQEKMGGSNRVEPRKLELCKFYLMDCCAKRDKCSYMHKEFPCKYYYLGMDCYAGDDCLFYHGEPLSEQLRNVLLKHMETAPKEILGDFKRISRDIAIVQMTRRHEQLCDQLNRENTWNSIGCGLMGKRQDHQMQQQQQQLQHQQLQQQQEQQQTQQQAAADGGGCIPSLLDMVINPPLSENKRKSRWTEKMGAKAAAGAAGSSERDSTSPDAKPLPPHLDLANLSHVLSAENMAKLNKLGITNLEQMLQVPFGQLTEAGLTLVEIGEIQRKAEDAKPQTQAELESSTPPSKRETEANNSNSKSNGLIMVDYTQYLKDAHVSFSGNDPLDDDRDDDEQLIIDDGNDSTAEEDQQPKKAKAPPAATHESSTEEAPLPSVFDLPSFMNNMLGQGSSARQLLPASATSPNQENAHLPGGDQSTHKSAPIGGGTSTNVLGRILFGDKQSDPEARAAFYRDIIRNPFKAHSGDGDVDSSNENSNSNSHSLTPTPTPEPGSQSPKPEDHDQDMPELPVIAPALPPTTPSLYVRRSMYDFDPVKEQEHGRQELLTEEKEQYQRDTDMRLPFEPMKHYMPATEIDAAIFSHTPIRWQLHEVTIEESSYAQIRASALHKEQRELRDPRMRRILGLPETPDNSGPLGSVPIMGPSSFSVDNIARCATTIASPDLETAVRDSTPSSPPPSVVNLPSMSVPPPSMRVPPPNIQVEKPTVRTDPRRDPRRAVLQAPTKGASTANTTAPNASGGSKQISEIRSLLQVSNWYNNLGTNNKIMVNQQLALVFTELKKFHQLPNDAPKIFDVSFIVNNTTLQQIFAKLFIFVDDNGEVVQIPEEPNGNGAALGGGGDSGGGVGGGGGGGGVVLPNLSQPPPNLSQMLRLPPPNIRMLRMSGMMMQMGNVGPPFNQPPPRGGLMGMPPNGNGLNQGVGNLGGLGQLGINQGGGPVPNGNPFNPFGGNNGGGAGVMNNMNSMGNMGMGFNNFNNNGGRGGHFPGGGSGGNGNGNNRNQRGGNHRNRNI
For B2, the MAPPIT interaction score (CG11723) was 0.327 and the MAPPIT interaction score (CG31624) was 1.52.

B3: Lcp2 (protein)
chain: MFKFVMILAVVGVATALAPVSRSDDVHADVLSRSDDVRADGFDSSLHTSNGIEQAASGDAHGNIHGNFGWISPEGEHVEVKYVANENGYQPSGAWIPTPPPIPEAIARAVAWLESHPPAPEHPRHH
For B3, the MAPPIT interaction score (CG11275; pair source set: Curagen_high_conf) was 0.91.

B4: TfIIFbeta (protein)
chain: MSKEDKEKTQIIDKDLDLSNAGRGVWLVKVPKYIAQKWEKAPTNMDVGKLRINKTPGQKAQVSLSLTPAVLALDPEEKIPTEHILDVSQVTKQTLGVFSHMAPSDGKENSTTSAAQPDNEKLYMEGRIVQKLECRPIADNCYMKLKLESIRKASEPQRRVQPIDKIVQNFKPVKDHAHNIEYRERKKAEGKKARDDKNAVMDMLFHAFEKHQYYNIKDLVKITNQPISYLKEILKDVCDYNMKNPHKNMWELKKEYRHYKTEEKKEEEHKSGSSDSE
Binder B4 has an MAPPIT interaction score (CG11596) of 0.174.

B5: mxt (protein)
chain: MAHTHLGRAVKNIEAPRPLKTQSRSSLKNSYLVIEELIQLIDNVTVGLQSCNTTPESITLLLHNLRVHGPQLEAVSKDTLDRAFVVFRNASQDERLNITTRLKLLELIELRAKSWDNDDTIAYYKSKQQISNVELPSEYQYDAGVQPGAFSTSPTFGVSGGVGGVNDGAAAAAAAVFNAASAAAAAQAAAIAAVGTSNQQHMLLPPGEVIRNSGKFPKPTKIPGKTYCKDEVVIRNADSGKVMGIKGRRVHMIEELSETIISFQRVNPGAKERLVQITGPAEDKINYAKQLMEDTIRRNASPVRLEPAPAVGGSCSSLNSSNSDDAIVQPRTPTGSSLANRLSFNSAQNFMTATAAAQQISQQMHHQTHHLQHQQQQQVAAVAAAAAAAAHAQATAAAGKVLRPNQQLLMHSYSTNDASVGEYKFTVNVGQHLIKITGDCCELVRVAKLVLDDYFSSSEFLASIEAGAAFDGTSLVTTPSTPLPGAGPPQFWLPGTDSGIGLNCVVSSSANNNGEGDDEVFAEPSNGGSSTSNQNGLARSRRSHFSRKESTPETKGAREKGDLDDLAGTNSLKSNASRVSYDIEHLLYYSMSPHSWTLPTDWQKMQETAPSILRNKDLQDESQRFDGDKYLASIKTAAKRDIVAADEVETLDE
B5 showed an MAPPIT interaction score (CG10841) of 0.671.

B6: Fer2LCH (protein)
chain: MKFFVALALFACLGSLALAKDDEYCQNTVITACSTSAFSANSICNARFAGIDHIEPEIQSYINANLAKSYDYLLLATHFNSYQKNRPGFQKLYQGLSDRSFEDSIALIKQVTRRGGIVDFNTRHESSGSVSTKRGTLEVDELHSLALALDTEKQLATGATHVHSRATHATDAERDPELAHYFEENFLGKQAESVRKLSGYANDLAKLMKVPDPSLSVYLFDEYLQKQ
With B6 the MAPPIT interaction score (CG10918) was 0.0432.

B7: CG1785 (protein)
chain: MTAVEPATKKKRISKKNKSAWRKTDIQDVEQFLEDQRQEERVGTFADKQDEDLFVVDSSLPKTKATVLSVKQKRKLNAKKPMRSYQALENTSKVQDPIAKRNHVRQKKNGRNIELEVCNPTKPRHRQANSDRAQYYVKLEQRLADKKNKKLDVEKDIWQEVDFRDEIPGLKDEKGWISRELALHTAGNIGKKVVKTHASLHHKTTKAKKFELPHPGMSYNPAPEDHQALIDQVVEREEGIIKKEQHLKRVTTSMFSKVTPEERDRRRLNEMSQGMDEEEGSELDEDVQTNGKKKEDDDEKPYHTINAPVENKKKSKQARRNELKQKELARQTELKRKLKQQTADLIRIKSIRHELDDEEEDLNDLKKRRKQRAEKAKFEPKRLGRHKFEEPDLDVNLPEDIAGNLRNVKTESSLLKDRFHTLQRNNMLPTTKLVSRKKSKVKRFERNSHKEPGVSYNDLKERRRAAAAAAKATANIKI
B7 was tested, and the MAPPIT interaction score (CG10483) was 0.068, the MAPPIT interaction score (CG4847) was 0.0294 and the MAPPIT interaction score (twin) was -0.15.

B8: gus (protein)
chain: MGQKISGGVKTVSRNDSQSTFKPIIPRELQADFVKPARIDILLDMPPASRDLQLKHSWNSEDRSLNIFVKEDDKLTFHRHPVAQSTDCIRGKVGLTKGLHIWEIYWPTRQRGTHAVVGVCTADAPLHSVGYQSLVGSTEQSWGWDLGRNKLYHDSKNCAGVTYPAILKNDEAFLVPDKFLVALDMDEGTLSFIVDQQYLGIAFRGLRGKKLYPIVSAVWGHCEITMRYIGGLDPEPLPLMDLCRRTIRQKIGRTNLEEHIQQLQLPLSMKTYLLYKNRR
For B8, the MAPPIT interaction score (CG10874) was 0.809, the MAPPIT interaction score (RpL38) was 0.363 and the MAPPIT interaction score (bond) was 0.0719.

B9: Adf1 (protein)
chain: MHTLTAAIEMDKLDANLEQQFDLNLIEAVKLNPVIYDRSHYNYKHFVRKAQTWKQIAETLGVPEQKCTKRWKSLRDKFAREMKLCQESRWRYFKQMQFLVDSIRQYRESLLGKCANGSQSANQVADPSQQQQAQQQTVVDIFAQPFNGSATTSAQALTHPHEITVTSDAQLATAVGKDQKPYFYEPPLKRERSEEEHSDNMLNTIKIFQNNVSQAVSAEDQSFGMVVTDMLNTLGVRQKAEAKVHIIKYLTDMQLLAQHNKY
For B9, the MAPPIT interaction score (CG11275; pair source set: screen_1) was 2.6 (active) and the MAPPIT interaction score (CG8159) was -0.0528.

B10: wbl (protein)
chain: MMHILVTLLLVAIHSIPTTWAVTCTGCVDLDELSFEKTVERFPYSVVKFDIAYPYGEKHEAFTAFSKSAHKATKDLLIATVGVKDYGELENKALGDRYKVDDKNFPSIFLFKGNADEYVQLPSHVDVTLDNLKAFVSANTPLYIGRDGCIKEFNEVLKNYANIPDAEQLKLIEKLQAKQEQLTDPEQQQNARAYLIYMRKIHEVGYDFLEEETKRLLRLKAGKVTEAKKEELLRKLNILEVFRVHKVTKTAPEKEEL
In the case of B10, the MAPPIT interaction score (CG10616) is reported as -0.151.
